This is an account of results in PubChem BioAssay AID2099 (Broad Institute, 2009).

Out of some 330,000 compounds screened, about 230 (0.07%) were called active.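 The calls were made as follows: active = more than half of a compound's replicate wells show inhibition beyond 50%, single wells judged on their own value; inconclusive = some, but no more than half, of replicates pass 50% inhibition; inactive = no replicate passes 50% inhibition.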 Shown is part of a subset that was picked to be rich in actives.

Sequence of Lysine-specific demethylase 4C (Homo sapiens) (Q9H3R0 1-420 limits assumed): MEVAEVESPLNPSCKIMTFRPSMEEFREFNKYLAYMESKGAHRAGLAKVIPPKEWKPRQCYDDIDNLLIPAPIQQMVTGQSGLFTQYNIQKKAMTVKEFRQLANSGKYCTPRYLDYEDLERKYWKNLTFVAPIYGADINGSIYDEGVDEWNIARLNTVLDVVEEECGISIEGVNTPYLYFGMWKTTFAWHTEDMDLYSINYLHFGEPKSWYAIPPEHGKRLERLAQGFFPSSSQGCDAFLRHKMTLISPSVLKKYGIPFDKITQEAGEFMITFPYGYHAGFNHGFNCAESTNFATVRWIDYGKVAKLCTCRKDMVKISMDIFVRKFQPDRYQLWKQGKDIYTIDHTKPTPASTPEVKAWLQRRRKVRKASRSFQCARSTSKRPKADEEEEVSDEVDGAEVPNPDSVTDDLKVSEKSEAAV

The assay concerns the target Lysine-specific demethylase 4C (Homo sapiens) (UniProt Q9H3R0). Description: inhibitors of GASC-1 histone demethylase, primary screen, biochemical, fluorescence, DELFIA europium (AID 2099).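 Also: signal counts dimethyl H3K9 product captured on neutravidin plate; 0% = median of DMSO wells and 100% = 0.3 times that DMSO median.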 The note with it: GST-JMJD2C(1-420) H3K9me3 demethylation, at 2.35 µM, active compounds read high.
Consider `CSc1ccccc1NC(=O)c1cc(C2CC2)on1`, for which the inhibition (as a rule, the change of the read-out against control, counted positive when it falls) was 4.43% (inactive).

Turning to `COC(=O)C1C(=O)CC(C)(O)C(C(=O)OC)C1c1ccc2c(c1)OCO2` (stereo unspecified), the inhibition was -4.99% (inactive). In the case of `O=C(Cc1cccs1)NCc1cccc(C(F)(F)F)c1`, the inhibition was 2.56% (inactive). Consider `COc1cc2nc(CN(C)Cc3ccc(F)cc3)[nH]c(=O)c2cc1OC`, for which the inhibition was -7.12% (inactive). Regarding `CCCCn1c(N)c(N(CCOC)C(=O)c2cccc(S(=O)(=O)N(C)c3ccccc3)c2)c(=O)[nH]c1=O`, the inhibition was -2.28% (inactive). `CC(C)C[C@@H](N)c1nnc(SCC(=O)c2ccc(Cl)cc2)o1`: the inhibition was -0.106% (inactive).

Take `O=C(Nc1ccc(S(=O)(=O)Nc2ccccn2)cc1)c1ccccc1`: the inhibition was -2.52% (inactive). For the compound `N#Cc1c(/N=C/N2CCCC2)oc(-c2ccccc2)c1-c1ccccc1`, the inhibition is -7.68% (inactive). As for `CN(/C(=N/S(=O)(=O)c1cccs1)c1ccccc1)c1ccc(O)cc1`, the inhibition is -2.26% (inactive). Regarding `Cc1sc2ncn(CC(=O)NCCCC(=O)N(C)Cc3ccccc3)c(=O)c2c1C`, the inhibition was 3.53% (inactive). For the compound `COc1cccc(NC(=O)CN(C)CC(=O)c2c(N)n(Cc3ccccc3)c(=O)n(C)c2=O)c1`, the inhibition was -0.288% (inactive). For the compound `Cc1nc2nc(SCC(=O)Nc3cccc(F)c3)[nH]c2cc1Br`, the inhibition is 6.95% (inactive). On to `CC(C)CCN1CCN(Cc2cn[nH]c2C2CCCCC2)CC1CCO` (stereo unspecified), for which the inhibition is -11.2% (inactive). The value for `CC(C)(C)n1nnc(CCc2nnn(C(C)(C)C)n2)n1` was 4.71% (inactive). Take `Cc1ccc(-n2c(CNc3ccc(F)cc3)nnc2SCC(=O)N2CCOCC2)cc1`: the inhibition is 0.71% (inactive). For `COc1ccccc1C(=O)Nc1cccc(C(=O)N2CCOCC2)c1`, the inhibition was 4.92% (inactive). With `C=CCn1cc(Cl)cc(C(=O)Nc2ccccc2)c1=O` the figure was 3.59% (inactive). As to `CN1CCN(CC#CCC2(O)c3ccccc3-c3ccccc32)CC1`, the inhibition is -1.35% (inactive). As to `Cc1ccc(S(=O)(=O)N2CCC(C(=O)OCC(=O)N(C)c3ccccc3)CC2)cc1C`, the inhibition was 10.2% (inactive). The value for `COc1cc(CNCc2ccc3c(c2)OCO3)c([N+](=O)[O-])cc1OC` was 1.62% (inactive); that for `O=C(NCc1ccccn1)c1cnc2sccn2c1=O` was -1.24% (inactive); that for `CC1CCCCC1NC(=O)Cn1cnc2c1c(=O)n(C)c(=O)n2C` (stereo unspecified) was 6.58% (inactive). As to `CCc1ccc(N2CC(O)=C(c3nc4ccccc4c(=O)[nH]3)C2=N)cc1`, the inhibition was -0.372% (inactive). On to `CCN1N=C(c2ccccc2)CCC1=O`, for which the inhibition is 2.88% (inactive). For the compound `CCCCn1c(N)c(N(CC(C)C)C(=O)c2ccc(-n3c(C)ccc3C)cc2)c(=O)[nH]c1=O`, the inhibition was -11.1% (inactive). Regarding `CCOc1ccc(-c2noc(CCC(=O)NC3CCCC3)n2)cc1OC`, the inhibition was 7.26% (inactive). As to `CCN(C(=O)CSc1ncnc2sccc12)c1c(N)n(Cc2ccccc2)c(=O)[nH]c1=O`, the inhibition was -1.94% (inactive).

Turning to `C[C@H](C(=O)CC(=O)OC(C)(C)C)[C@H](O)c1ccc(C(F)(F)F)cc1`, the inhibition was 1.41% (inactive). On to `CN1C(=O)c2ccccc2C(C(=O)NCCCN2CCCC2)C1c1c[nH]c2ccccc12` (stereo unspecified), for which the inhibition is -5.55% (inactive).

Regarding `CC1CN(C(=O)CCC(=O)NCCCN2CCC(Cc3ccccc3)CC2)c2cc(Cl)ccc2O1` (stereo unspecified), the inhibition was 2.61% (inactive). With `CCOc1ccc(S(=O)(=O)N2CCC(c3ccccc3)CC2)cc1C(=O)O` the figure was -0.18% (inactive); with `CCOC(=O)C1=C(COC(=O)[C@H](C)NS(=O)(=O)c2ccccc2F)NC(=O)NC1C` (stereo partly specified), 0.99% (inactive).

As for `CCOC(=O)c1sc(-c2cccc([N+](=O)[O-])c2)cc1N`, the inhibition was 0.615% (inactive). With `CC(=O)NC1=NN(C(C)=O)C(C)(c2ccc(Cl)s2)S1` (stereo unspecified) the figure was -13.4% (inactive); with `CCc1ccc(-c2nnn(Cc3nn[nH]n3)n2)cc1`, 57.7% (active). For `COCCCn1c(SCC(=O)Nc2oc(C)c3c(C)n[nH]c(=O)c23)nc2sc3c(c2c1=O)CCC3`, the inhibition is -6.89% (inactive).

Consider `CCOc1ccccc1NC(=O)NC1CCCCCCC1`, for which the inhibition was 3.73% (inactive). Take `CCC(c1nnc(SCC(=O)NNC(=O)c2ccccc2)n1Cc1ccccc1)N(C)C` (stereo unspecified): the inhibition is 24.1% (inactive). As for `COC(=O)c1cc(C(=O)NC(C)C2CC3CCC2C3)cc([N+](=O)[O-])c1` (stereo unspecified), the inhibition was -12.5% (inactive). For the compound `Cc1ccc(NC(=O)Nc2ccccc2)c(Br)c1`, the inhibition was 14.6% (inactive). Regarding `COc1ccc(Cl)cc1N(CC(=O)N/N=C/c1ccc(OCC(N)=O)cc1)S(C)(=O)=O`, the inhibition is 4.78% (inactive). `COc1ccc(C)cc1NC(=O)CCCN1C(=O)NC(C)(C)C1=O`: the inhibition is -6.72% (inactive). As to `Cc1ccc(C(=O)CN2C(=O)NC3(CCOc4ccccc43)C2=O)s1` (stereo unspecified), the inhibition was 0.803% (inactive).

For `Cc1ccc2oc(C(=O)N3CCN(C)C[C@@H]3C(C)C)c(C)c2c1`, the inhibition was -21.1% (inactive).

For `Cc1nn(C)c(Cl)c1CN1CCC(Oc2ccc(C(=O)N3CCCC3)cc2)CC1`, the inhibition is 36.3% (inactive).

As for `CCC(C)(C(=O)NC1CCCCC1)N(C)C(=O)c1ccc2c(c1)OCO2` (stereo unspecified), the inhibition was 10.3% (inactive). On to `COc1ccccc1CNC(=O)COC(=O)c1cccs1`, for which the inhibition is -6.88% (inactive). On to `COc1cc(CN(C)Cc2nc3cc(C(F)(F)F)ccc3c(=O)[nH]2)ccc1OC(F)F`, for which the inhibition is -0.492% (inactive). On to `Cc1ccc(NC(=O)Cn2cnc3c(OCc4ccccc4)ncnc32)cc1C`, for which the inhibition was 3.36% (inactive).

`Nc1nc(SCC(=O)Nc2cc(C(F)(F)F)ccc2Cl)[nH]c(=O)c1NC(=O)c1ccco1`: the inhibition is 6.68% (inactive). In the case of `OC(COc1ccc(CN2CCSCC2)cc1)CN1CCCCC1` (stereo unspecified), the inhibition is 6.13% (inactive). Turning to `CCOc1ccc(C(C)=O)cc1COC(=O)c1cnc(Cl)c(Cl)c1`, the inhibition is -8.14% (inactive). For the compound `COc1ccc(-c2noc(CCCC(=O)NC3CCCC3)n2)cc1OC`, the inhibition was 0.509% (inactive). For the compound `CCN1CCC2(CC1)N=C(c1ccc(F)cc1)C(=S)N2C(=O)c1ccc(C)cc1`, the inhibition is -5.72% (inactive). Turning to `COC(=O)c1cc(CNC(=O)CC(C)c2ccccc2)ccc1OC` (stereo unspecified), the inhibition is -9.06% (inactive). The value for `Cc1nn(Cc2ccc(F)cc2)c(C)c1NC(=O)c1noc2c1CCc1ccccc1-2` was -8.11% (inactive). For `Cc1cc(=O)n2nc(N3CCC(C(=O)Nc4c(F)c(F)c(F)c(F)c4F)CC3)sc2n1`, the inhibition was 1.58% (inactive).

Consider `O=C(N/C(=C\c1ccc([N+](=O)[O-])cc1)C(=O)N1CCOCC1)c1cccc(Br)c1`, for which the inhibition was -3.44% (inactive). With `CCCN(CCC)C(=O)C1c2ccccc2Oc2ccccc21` the figure was 8.4% (inactive). With `CCC1(C)N(O)C(C)(C)C(c2ccc(OC)cc2)=[N+]1[O-]` (stereo unspecified) the figure was 1.82% (inactive); with `COc1ccccc1CCC(=O)NNC(=O)c1ccncc1`, -2.82% (inactive). The value for `COc1ccccc1NC1=NC(c2ccc(Cl)cc2)N=C(N)N1` (stereo unspecified) was 0.933% (inactive); that for `CCOc1ncccc1C(=O)OCC(=O)Nc1cccc(S(=O)(=O)N2CCCCCC2)c1` was 3.84% (inactive); that for `CCN1C(=O)C(=O)N(CC(=O)Nc2cc(C)ccc2C)C1=O` was 8.4% (inactive). Take `CC(C)C[C@H](NC(=O)C1CCC(CNC(=O)[C@@H]2CCCN2C(=O)OC(C)(C)C)CC1)C(=O)O` (stereo partly specified): the inhibition is 0.085% (inactive).

Regarding `CCCCN(CCCC)CCNC(=O)CN1C(=O)COc2ccc(S(=O)(=O)N3CCOCC3)cc21`, the inhibition is -8.15% (inactive). With `COC(C[C@@H](O)[C@H](C)[C@H](O)COCc1ccccc1)OC` the figure was 13.4% (inactive). Consider `CCc1ccc(-c2nnn(Cc3nc4ccccc4s3)n2)cc1`, for which the inhibition was 51.2% (inactive). Turning to `Cc1ccccc1-c1cc(C(=O)NCC2CC2)n(CC2CC(c3cccnc3)=NO2)n1` (stereo unspecified), the inhibition was -1.99% (inactive). For `CCC(=O)N1c2ccc(S(=O)(=O)NCc3ccco3)cc2CC1C` (stereo unspecified), the inhibition is 15.7% (inactive). For `O=C(NCCNc1ccc([N+](=O)[O-])cc1)c1cccc2c(Br)cccc12`, the inhibition is 7.15% (inactive). The value for `CCc1nc2cccnc2n1-c1ccc(C(=O)O)cc1` was 3.28% (inactive).

On to `O=C(NCc1ccccc1Cl)NC(=O)c1csc([N+](=O)[O-])c1`, for which the inhibition was -1.75% (inactive). In the case of `CC1=C(C(=O)N(C)C)C(c2ccccc2OC(F)F)NC(=O)N1` (stereo unspecified), the inhibition was 6.88% (inactive). Take `COc1cccc(OC)c1C(=O)OCC(=O)/C(C#N)=C(\C)N`: the inhibition is -25.5% (inactive).

As to `O=C1c2ccccc2C(=O)N1CCOc1ccc(F)cc1`, the inhibition is -6.36% (inactive).

In the case of `Cc1ccccc1NC(=O)N1CCCC1C(=O)NCc1ccccc1` (stereo unspecified), the inhibition is 5.47% (inactive). On to `COc1ccc(C)cc1S(=O)(=O)Nc1cc2c3c(c1)CCC(=O)N3CCC2`, for which the inhibition is -0.171% (inactive). With `COc1cccc(-c2nnc(N(C)C(=O)c3ccno3)s2)c1` the figure was -39.9% (inactive); with `Cc1ccsc1/C=N/n1c(=S)[nH]nc(C)c1=O`, -1.06% (inactive).

Consider `CC(C)(C)NC(=O)NC(=O)CN1CCC(Cc2ccccc2)CC1`, for which the inhibition was -22.7% (inactive).

For the compound `O=C1CCC(=O)N1CCOP1(=O)COc2ccccc2OC1`, the inhibition is 2.42% (inactive). Regarding `CC(C)Cn1c(N2CCN(C(=O)/C=C/c3ccccc3)CC2)nc2ccccc21`, the inhibition is 12% (inactive). Take `COc1ccccc1OCC(=O)Nc1c2c(nn1-c1ccc(F)cc1)CS(=O)(=O)C2`: the inhibition is -10.7% (inactive). `OCCC1CN(Cc2ccc3nsnc3c2)CCN1C1CCCC1` (stereo unspecified): the inhibition is -2.72% (inactive). Turning to `C/C(=N\NC(=O)COc1ccc(C)cc1[N+](=O)[O-])c1ccc2c(c1)OCCO2`, the inhibition was 9.39% (inactive). The value for `Nc1nc(NCC(=O)O)nc(N2CCCCCC2)c1[N+](=O)[O-]` was 21.9% (inactive). Regarding `Cc1[nH]c(C)c(S(=O)(=O)N2CCN(c3cccc(C(F)(F)F)c3)CC2)c1C(=O)N1CCCCC1`, the inhibition was 30% (inactive). Turning to `COc1ccc(F)c(-c2nc(CN3CCC(c4ccccc4)CC3)c(C)o2)c1`, the inhibition was -8.87% (inactive). Regarding `O=C(CN1CCCCCC1)Nc1ccc(Br)cc1Br`, the inhibition was 7.23% (inactive). Take `O=C(N=C1SC2CS(=O)(=O)CC2N1c1ccccc1)c1ccccc1` (stereo unspecified): the inhibition is 1.92% (inactive).
